Assay [1] concerns the target Rap guanine nucleotide exchange factor 3 (Homo sapiens) (UniProt O95398). Kind of assay: Confirmatory qHTS for agonist of cAMP-regulated guanine nucleotide exchange factor 3 (EPAC1) (AID 1645881).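 Also: EPAC1 catalysed release of BODIPY-GDP from Rap1B seen as fluorescence loss; 100% = effect of cAMP agonist control; nearly all actives have a fitted effect of over 75% in size.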
Assay [2] addresses Rap guanine nucleotide exchange factor 4 (Homo sapiens) (UniProt Q8WZA2). Kind of assay: Confirmatory qHTS for agonist of cAMP-regulated guanine nucleotide exchange factor 4 (EPAC2) (AID 1645884).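 Also: nucleotide exchange releases bodipy-GDP from Rap1 and this lowers its fluorescence; % is scaled to controls: 0 for no effect and ±100 for the full control effect; nearly all actives have a fitted effect of over 65% in size.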 Background: In qHTS, concentration-response curves come from the screen itself.
Assay [3] has the same target. Kind of assay: Confirmatory qHTS for antagonist of cAMP-regulated guanine nucleotide exchange factor 4 (EPAC2) (AID 1645885). Also: nearly all actives have a fitted effect of over 25% in size. Also: potency is read from the fitted curve at half-maximal effect. As to activity change, negative = inhibition: % is scaled to controls: 0 for no effect and ±100 for the full control effect.
The target of assay [4] is Rap guanine nucleotide exchange factor 3 (Homo sapiens) (UniProt O95398). Kind of assay: Counterscreen qHTS for antagonist of cAMP-regulated guanine nucleotide exchange factor 3 (EPAC1) (AID 1645888).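 Also: fluorescence loss as bound BODIPY-GDP is released from Rap1B; % of control where 0% means no effect.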 Summed up:
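Measured: fluorescence of BODIPY-GDP bound to Rap1B, which falls as exchange proceeds. Conditions include 50 uM competing GDP, 5 and 30 min reads, and a later cAMP challenge for antagonist detection.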
(In general: The purpose of a counterscreen is to sort out artefacts and off-target activity.)

Results filed as inconclusive are left out. Values without a mark were called inactive. Calls of active or inactive are those of the source. Calls follow the shape of the dose curve; as a rule, active = well fitted curve in the direction sought with a large enough effect; inconclusive = small, poorly fitted or top-dose-only effect, or another doubt; inactive = no such curve, though single readings can be large; an effect the other way counts as inactive or inconclusive.

Sequence of Rap guanine nucleotide exchange factor 4 (Homo sapiens) (Q8WZA2 whole entry, looked up): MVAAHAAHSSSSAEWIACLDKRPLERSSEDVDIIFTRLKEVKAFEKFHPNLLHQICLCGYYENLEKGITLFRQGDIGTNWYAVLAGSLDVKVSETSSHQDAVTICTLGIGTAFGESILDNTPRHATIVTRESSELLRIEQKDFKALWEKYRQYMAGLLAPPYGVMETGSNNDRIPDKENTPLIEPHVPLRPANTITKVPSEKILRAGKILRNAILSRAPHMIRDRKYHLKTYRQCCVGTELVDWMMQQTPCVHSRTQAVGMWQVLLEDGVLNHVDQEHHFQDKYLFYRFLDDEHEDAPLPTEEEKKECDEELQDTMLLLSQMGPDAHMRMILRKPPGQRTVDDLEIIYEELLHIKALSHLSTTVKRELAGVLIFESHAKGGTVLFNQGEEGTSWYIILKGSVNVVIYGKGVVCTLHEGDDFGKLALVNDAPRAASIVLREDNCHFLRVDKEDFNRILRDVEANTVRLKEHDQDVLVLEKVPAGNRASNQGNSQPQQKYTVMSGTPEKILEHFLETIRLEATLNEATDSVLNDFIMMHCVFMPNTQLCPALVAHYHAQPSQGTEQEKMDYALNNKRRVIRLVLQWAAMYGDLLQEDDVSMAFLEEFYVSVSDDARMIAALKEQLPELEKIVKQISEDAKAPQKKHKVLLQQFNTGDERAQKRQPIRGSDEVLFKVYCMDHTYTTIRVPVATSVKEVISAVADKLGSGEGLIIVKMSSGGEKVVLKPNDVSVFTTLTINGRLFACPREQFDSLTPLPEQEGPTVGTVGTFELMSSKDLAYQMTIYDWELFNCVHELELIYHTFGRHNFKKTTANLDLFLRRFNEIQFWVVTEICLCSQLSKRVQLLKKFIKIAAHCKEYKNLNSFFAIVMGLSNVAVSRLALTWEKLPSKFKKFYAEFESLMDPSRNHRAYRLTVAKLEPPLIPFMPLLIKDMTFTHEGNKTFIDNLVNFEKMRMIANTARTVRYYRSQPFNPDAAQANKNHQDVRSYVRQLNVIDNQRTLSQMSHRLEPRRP
Sequence of Rap guanine nucleotide exchange factor 3 (Homo sapiens) (O95398 whole entry, looked up): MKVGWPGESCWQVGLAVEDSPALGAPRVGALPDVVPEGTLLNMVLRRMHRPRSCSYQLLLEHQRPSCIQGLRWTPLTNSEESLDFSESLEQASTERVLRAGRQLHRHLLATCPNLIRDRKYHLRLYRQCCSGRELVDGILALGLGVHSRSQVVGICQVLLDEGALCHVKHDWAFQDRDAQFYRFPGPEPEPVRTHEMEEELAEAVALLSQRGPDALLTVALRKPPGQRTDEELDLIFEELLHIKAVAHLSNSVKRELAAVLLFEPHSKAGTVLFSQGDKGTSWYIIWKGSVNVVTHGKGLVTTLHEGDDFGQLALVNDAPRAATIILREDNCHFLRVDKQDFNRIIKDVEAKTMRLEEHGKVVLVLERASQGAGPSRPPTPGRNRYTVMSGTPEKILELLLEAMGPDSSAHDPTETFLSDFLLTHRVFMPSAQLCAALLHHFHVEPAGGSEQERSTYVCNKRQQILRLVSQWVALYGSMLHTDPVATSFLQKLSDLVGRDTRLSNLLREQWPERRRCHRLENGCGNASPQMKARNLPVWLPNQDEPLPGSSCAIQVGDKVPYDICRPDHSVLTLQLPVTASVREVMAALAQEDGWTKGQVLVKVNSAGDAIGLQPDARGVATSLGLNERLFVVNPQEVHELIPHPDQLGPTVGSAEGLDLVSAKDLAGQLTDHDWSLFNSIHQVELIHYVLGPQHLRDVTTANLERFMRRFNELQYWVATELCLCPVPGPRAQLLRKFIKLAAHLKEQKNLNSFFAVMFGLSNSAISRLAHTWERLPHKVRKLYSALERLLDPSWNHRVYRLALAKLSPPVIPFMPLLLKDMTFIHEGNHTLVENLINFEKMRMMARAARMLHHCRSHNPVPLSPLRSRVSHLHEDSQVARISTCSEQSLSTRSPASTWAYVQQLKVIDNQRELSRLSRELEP

With `O=C1/C(=C/c2cccs2)COc2ccccc21`, the Potency entry in assay [1] and in assay [3] was “inactive” throughout. In addition, the activation in assay [2] is 1.85% [at 17.1 µM, percent relative to cAMP agonist control]. Moreover, in assay [4], the activity change, negative = inhibition was -3.32% [at 30.8 µM].
With `C/C=C/COC(=O)c1[nH]c2c(c1C)C(=O)CC(c1ccco1)C2` (centres undefined), the Potency entry in assay [1], in assay [2], in assay [3] and in assay [4] was “inactive” throughout.
For the compound `O=S1(=O)N=C(N(Cc2cccs2)c2ccc(O)cc2)c2ccccc21`, the Potency result in assay [1], in assay [2], in assay [3] and in assay [4] was “inactive” throughout.
On to `CCc1ccc2c(c1)NC(=O)C2(C)Cc1ccc(F)cc1` (centres undefined), for which the Potency result in assay [1] and in assay [3] was “inactive” each time. Also, in assay [2], the activation is 12.7% [at 17.1 µM, percent relative to cAMP agonist control]. Also, the activity change, negative = inhibition in assay [4] is 16.2% [at 30.8 µM].
In the case of `CC(C)C(CCNC(=O)CC(Cc1ccccc1)c1ccco1)c1ccco1` (centres undefined), the Potency entry in assay [1] and in assay [3] was “inactive” each time. For the same compound, the activation in assay [2] is 3.03% [at 17.1 µM, percent relative to cAMP agonist control]. The activity change, negative = inhibition in assay [4] is 24.9% [at 30.8 µM].
On to `Oc1c(Br)cc(Br)cc1CNc1cccc2cccnc12`, for which the Potency result in assay [1], in assay [2] and in assay [4] was “inactive” each time. The Potency in assay [3] is 26.9 µM (active).
Regarding `Cc1ccc(OCC(=O)Nc2ccc(Cl)c(-c3nc4ccccc4[nH]3)c2)cc1C`, the Potency result in assay [1], in assay [2] and in assay [4] was “inactive” throughout. Besides, in assay [3], the outcome was “inactive [at 12.7 µM]”.
Turning to `CN(C)S(=O)(=O)c1cccc(COC(=O)Cc2c(F)cccc2Cl)c1`, the Potency result in assay [1], in assay [2], in assay [3] and in assay [4] was “inactive” each time.
For `O=C(O)/C=C\C(=O)Nc1ccccc1C#Cc1ccc(Br)cc1`, the Potency result in assay [1], in assay [2] and in assay [4] was “inactive” each time. For the same compound, the Potency in assay [3] is 1.35 µM (active).
As to `CCCCc1ccc(NS(=O)(=O)c2cc3c4c(c2)CC(=O)N4CCC3)cc1`, the Potency entry in assay [1], in assay [2], in assay [3] and in assay [4] was “inactive” each time.
In the case of `O=C(Nc1cc(S(=O)(=O)Nc2ccc(Cl)cc2)ccc1O)c1ccc(S(=O)(=O)N2CCCCCC2)cc1`, the Potency entry in assay [1], in assay [2], in assay [3] and in assay [4] was “inactive” throughout.
With `O=C(COC(=O)C1(c2ccc(Cl)cc2)CCCC1)NCc1ccco1`, the Potency entry in assay [1], in assay [2] and in assay [4] was “inactive” throughout. In addition, the Potency in assay [3] was 75.7 µM (active).
Regarding `CCCC1=C/C(=C/c2ccc(-c3ccccc3OC)o2)C(=O)O1`, the Potency entry in assay [1] and in assay [3] was “inactive” throughout. Also, the activation in assay [2] was 1.16% [at 17.1 µM, percent relative to cAMP agonist control]. For the same compound, the activity change, negative = inhibition in assay [4] is -9.78% [at 30.8 µM].
Consider `Cc1cccc(S(=O)(=O)Nc2ccc(S(=O)(=O)Nc3nccs3)cc2)c1`, for which the Potency result in assay [1], in assay [2] and in assay [4] was “inactive” in each case. In assay [3], the Potency is 75.7 µM (active).
In the case of `CCOC(=O)c1ccc2ncc(C(=O)OCC)c(Nc3ccc(C)c(Br)c3)c2c1`, the Potency result in assay [1], in assay [2] and in assay [4] was “inactive” each time. In addition, the outcome in assay [3] is “inactive [at 12.7 µM]”.
With `O=C(O)c1ccc(/C=C2\COc3ccccc3C2=O)cc1`, the Potency entry in assay [1], in assay [2] and in assay [4] was “inactive” throughout. In assay [3], the Potency is 84.9 µM (active).
Consider `O=C(CSc1nc(-c2ccccc2)nc2c1Cc1ccccc1O2)Nc1ccc(C(=O)O)cc1`, for which the Potency entry in assay [1], in assay [2], in assay [3] and in assay [4] was “inactive” in each case.
Take `CN(C)c1ccc(-c2[nH][nH]c(=O)c2NC(=O)c2ccccn2)cc1`: the Potency result in assay [1], in assay [2], in assay [3] and in assay [4] was “inactive” in each case.
With `CN1CCN(c2cc(N3CCN(C(=O)c4ccco4)CC3)c3c4c(onc24)-c2ccccc2C3=O)CC1`, the Potency result in assay [1], in assay [2], in assay [3] and in assay [4] was “inactive” each time.
`C=CS(=O)(=O)N(Cc1ccccc1Br)[C@H](CO)CC(C)C`: the Potency entry in assay [1] and in assay [3] was “inactive” throughout. The activation in assay [2] is 1.88% [at 17.1 µM, percent relative to cAMP agonist control]. Moreover, in assay [4], the activity change, negative = inhibition was -13.6% [at 30.8 µM].
With `CC(C)Oc1cccc(C(=O)Nc2ccc3oc(-c4cccc(Cl)c4)nc3c2)c1`, the Potency entry in assay [1], in assay [2], in assay [3] and in assay [4] was “inactive” throughout.
For the compound `CN(CCOc1ccc(Br)cc1)C(=O)CNC(=O)c1ccc2ccccc2c1`, the Potency entry in assay [1] and in assay [3] was “inactive” throughout. Further, the activation in assay [2] was 0.226% [at 17.1 µM, percent relative to cAMP agonist control]. Moreover, the activity change, negative = inhibition in assay [4] was -17.3% [at 30.8 µM].
Take `Clc1cccc(Cc2c(-c3ccco3)nc3ccc(Br)cn23)c1`: the Potency entry in assay [1] and in assay [3] was “inactive” in each case. Further, in assay [2], the activation is 2.6% [at 17.1 µM, percent relative to cAMP agonist control]. The activity change, negative = inhibition in assay [4] was -13.4% [at 30.8 µM].
With `Cc1cccc(Cn2c(COc3ccccc3)nc3ccccc32)c1`, the Potency entry in assay [1], in assay [2], in assay [3] and in assay [4] was “inactive” each time.
For the compound `CCn1c(SCC(=O)N/N=C/C=C\c2ccco2)nc2ccccc21`, the Potency entry in assay [1], in assay [2], in assay [3] and in assay [4] was “inactive” throughout.
With `CCC1=Nc2cc(C(=O)NCCCOC)ccc2Sc2ccc(Br)cc21`, the Potency entry in assay [1], in assay [2], in assay [3] and in assay [4] was “inactive” throughout.

(Values after PubChem BioAssay (NCATS).)
